{"source": "PubChem BioAssay (Tox21)", "note": "Activity calls are given as the source filed them. Where a call stands in place of a potency, no number is given. Calls follow the shape of the full dose curve."}
{"biological_target": "Acetylcholinesterase (Homo sapiens) (UniProt P22303)", "sequence (P22303 whole entry, looked up)": "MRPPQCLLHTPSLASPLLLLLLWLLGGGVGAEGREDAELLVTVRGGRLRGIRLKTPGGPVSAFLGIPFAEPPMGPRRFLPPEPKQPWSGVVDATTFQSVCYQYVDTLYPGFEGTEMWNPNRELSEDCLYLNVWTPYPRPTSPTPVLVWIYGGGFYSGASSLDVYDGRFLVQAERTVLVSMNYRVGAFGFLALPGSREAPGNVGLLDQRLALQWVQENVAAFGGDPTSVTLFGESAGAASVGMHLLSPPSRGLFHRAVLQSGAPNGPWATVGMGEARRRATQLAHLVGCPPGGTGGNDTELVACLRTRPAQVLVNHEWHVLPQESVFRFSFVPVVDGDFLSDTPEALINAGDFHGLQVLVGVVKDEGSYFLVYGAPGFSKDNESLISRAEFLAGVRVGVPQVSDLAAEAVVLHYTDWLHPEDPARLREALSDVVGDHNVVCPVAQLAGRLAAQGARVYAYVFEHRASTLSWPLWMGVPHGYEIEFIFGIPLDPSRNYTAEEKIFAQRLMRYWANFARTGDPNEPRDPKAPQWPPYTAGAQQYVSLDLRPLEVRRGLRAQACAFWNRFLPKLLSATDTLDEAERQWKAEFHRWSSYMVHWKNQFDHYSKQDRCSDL", "assay": "Acetylcholinesterase (AChE) small molecule antagonists: enzyme-based qHTS assay with human liver microsomes (AID 1347399); also: nearly all actives have a fitted effect of over 60% in size", "settings": "Potency: qHTS inhibition; outcome: qHTS inhibition; series mostly up to 115 µM", "procedure,_shortened": "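Recombinant human AChE (50 mU/mL in the enzyme mix) and human liver microsomes (0.25 mg/mL final) were preincubated with compound and NADPH (0.25 mg/mL final) for 30 min at 37 C. Acetylthiocholine/DTNB was then added; thiocholine was read colorimetrically after 10 min at room temperature.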"}
{"molecule": "Oc1cccc(O)c1O", "Potency": "inactive"}
{"molecule": "CC(C)c1ccc2oc3nc(N)c(C(=O)O)cc3c(=O)c2c1", "Potency": "inactive"}
{"molecule": "CCC1(CO)COCOC1", "Potency": "inactive"}
{"molecule": "CCC(CO)(CO)[N+](=O)[O-]", "Potency": "inactive"}
{"molecule": "CCCN(CCC)CCc1cccc2c1CC(=O)N2", "Potency": "inactive"}
{"molecule": "CC(C)C(=O)OCCc1ccccc1", "Potency": "inactive"}
{"molecule": "COc1cccc([C@H](O)C2CCN(CCc3ccc(F)cc3)CC2)c1OC", "Potency": "inactive"}
{"molecule": "Nc1ccn([C@@H]2O[C@H](CO)[C@@H](O)C2(F)F)c(=O)n1", "Potency": "inactive"}
{"molecule": "CO[C@@H]1COCC[C@@H]1N[C@@H]1CC[C@@](C(=O)N2CCc3ncc(C(F)(F)F)cc3C2)(C(C)C)C1", "Potency": "inactive"}
{"molecule": "CN1C(C)(C)CCCC1(C)C", "Potency": "inactive"}
{"molecule": "COC(=O)[C@H]1[C@H]2C[C@@H]3c4[nH]c5cc(OC)ccc5c4CCN3C[C@H]2C[C@@H](OC(=O)COc2ccc(OC)cc2)[C@@H]1OC", "Potency": "inactive"}
{"molecule": "CCCCCCCCN1CCCC1=O", "Potency": "inactive"}
{"molecule": "CC(C)C(C)C", "Potency": "inactive"}
{"molecule": "C=C(C)C1CC=C(C)C(O)C1", "note": "(configuration not stated)", "Potency": "inactive"}
{"molecule": "CCC(C)(CCC(C)C)C(=O)O", "note": "(configuration not stated)", "Potency": "inactive"}
{"molecule": "O=C(O)c1cccnc1C(=O)O", "Potency": "inactive"}
{"molecule": "COc1ccc(CCC(=O)c2c(O)cc(O[C@@H]3O[C@H](CO)[C@@H](O)[C@H](O)[C@H]3O[C@@H]3O[C@@H](C)[C@H](O)[C@@H](O)[C@H]3O)cc2O)cc1O", "Potency": "inactive"}
